In experiment [1] the target is Aryl hydrocarbon receptor (Homo sapiens) (UniProt P35869). The experiment can be described thus: qHTS assay to identify small molecule that activate the aryl hydrocarbon receptor (AhR) signaling pathway (AID 743085). Also: nearly all actives have a fitted effect of over 15% in size. Also: potency is read from the fitted curve at half-maximal effect.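 As to activation: HG2L7.5c1 human HepG2 liver cells with stably integrated DRE-driven firefly reporter; series mostly up to about 70 µM.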 Put shortly:
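Luminescence read-out: ONE-Glo reagent, 30 min at room temperature, in HG2L7.5c1 HepG2 reporter cells treated 24 h at 37C. Viability was measured beforehand by CellTiter-Fluor fluorescence after 30 min at 37C.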
A general note: qHTS replaces the single test concentration by a dilution series.

The nature of experiment [2]: qHTS assay for small molecule agonists of the antioxidant response element (ARE) signaling pathway - cell viability counter screen (AID 743203; calls by dose curve; also: nearly all actives have a fitted effect of over 55% in size; also: potency is read from the fitted curve at half-maximal effect). Put shortly:
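ARE-bla HepG2 cells were plated, rested 5 h at 37C/5% CO2, then exposed to compounds in DMSO for 16 h. Viability was read as CellTiter-Glo luminescence after 30 min at room temperature, in the same wells as the ARE screen.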

Experiment [3] can be described thus: qHTS assay for small molecule activators of the heat shock response signaling pathway - cell viability counter screen (AID 743209). Also: nearly all actives have a fitted effect of over 50% in size. Also: potency is read from the fitted curve at half-maximal effect. The procedure, abridged: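 HSE-bla HeLa cells plated overnight, then exposed to Tox21 compounds (23 nL in DMSO) for 5 h at 37 C. After the bla reporter read, CellTiter-Glo was added in the same wells and luminescence read after 30 min at room temperature.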

Experiment [4] is described as follows: qHTS assay for small molecule activators of the heat shock response signaling pathway (AID 743210; active = well fitted activation curve with a large enough effect in the signal ratio in the repeat runs, with a control signal flat, not every such curve was filed as active; the % refers to the signal ratio;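 also: HeLa cells with beta-lactamase reporter driven by heat shock elements; series mostly up to about 63 µM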). The procedure, abridged: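 Reporter gene assay: HeLa cells stably bearing an HSE-bla construct, compound treatment 5 h at 37 C, LiveBLAzer substrate 2.5 h at RT, fluorescence intensity.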
Experiment [5] in a line: qHTS assay to identify small molecule agonists of the peroxisome proliferator-activated receptor delta (PPARd) signaling pathway - cell viability counter screen (AID 743211). Also: nearly all actives have a fitted effect of over 55% in size. Also: potency is read from the fitted curve at half-maximal effect. Put shortly:
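Read-out: CellTiter-Glo luminescence, 30 min RT, measured in the same wells as the beta-lactamase reporter. Cells: GeneBLAzer PPAR delta UAS-bla HEK293H, 3000 cells/well, compound exposure 17 h at 37C.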

The nature of experiment [6]: qHTS assay to identify small molecule antagonists of the peroxisome proliferator-activated receptor delta (PPARd) signaling pathway - cell viability counter screen (AID 743213). Also: nearly all actives have a fitted effect of over 50% in size. Also: potency is read from the fitted curve at half-maximal effect. Put shortly:
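HEK293H cells with the PPARd UAS-bla reporter, co-treated 17 h at 37 C with compounds and L165041 (300 nM final), were lysed with CellTiter-Glo. Luminescence indicated viable cell content.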

Experiment [7] is described as follows: qHTS assay to identify small molecule antagonists of the farnesoid-X-receptor (FXR) signaling pathway - cell viability counter screen (AID 743221; active = well fitted cell-killing curve with a large enough effect in the repeat runs, not every such curve was filed as active; also: nearly all actives have a fitted effect of over 50% in size; also: potency is read from the fitted curve at half-maximal effect). The procedure, abridged: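 HEK 293T FXR-bla cells, 5 h pre-incubation; compound + CDCA 50 uM final, 16 h, 37 C; beta-lactamase FRET read first, then CellTiter-Glo luminescence, 30 min RT.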
Experiment [8] in a line: qHTS assay for small molecule agonists of the antioxidant response element (ARE) signaling pathway (AID 743202; active = well fitted activation curve with a large enough effect in the signal ratio in the repeat runs, not every such curve was filed as active; the % refers to the signal ratio; also: potency is read from the fitted curve at half-maximal effect). The procedure, abridged: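 Compounds delivered in DMSO to ARE-bla HepG2 cells (2,000 cells/well, pre-incubated 5 h) and left 16 h at 37 C. LiveBLAzer B/G FRET substrate then added for 2 h at RT before fluorescence reading.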
For experiment [9], the target named is Peroxisome proliferator-activated receptor gamma (Homo sapiens) (UniProt P37231). Nature of the experiment: qHTS assay to identify small molecule agonists of the peroxisome proliferator-activated receptor gamma (PPARg) signaling pathway (AID 743094; active = well fitted activation curve with a large enough effect in the signal ratio in the repeat runs, not every such curve was filed as active; the % refers to the signal ratio; also: potency is read from the fitted curve at half-maximal effect). Put shortly: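 GeneBLAzer PPARg UAS-bla HEK293H cells were plated, rested 5 h, then exposed to compounds for 17 h at 37C. Beta-lactamase activity was read by LiveBLAzer B/G FRET substrate fluorescence after 1 h at room temperature.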
Peroxisome proliferator-activated receptor gamma (Homo sapiens), sequence (P37231 whole entry, looked up): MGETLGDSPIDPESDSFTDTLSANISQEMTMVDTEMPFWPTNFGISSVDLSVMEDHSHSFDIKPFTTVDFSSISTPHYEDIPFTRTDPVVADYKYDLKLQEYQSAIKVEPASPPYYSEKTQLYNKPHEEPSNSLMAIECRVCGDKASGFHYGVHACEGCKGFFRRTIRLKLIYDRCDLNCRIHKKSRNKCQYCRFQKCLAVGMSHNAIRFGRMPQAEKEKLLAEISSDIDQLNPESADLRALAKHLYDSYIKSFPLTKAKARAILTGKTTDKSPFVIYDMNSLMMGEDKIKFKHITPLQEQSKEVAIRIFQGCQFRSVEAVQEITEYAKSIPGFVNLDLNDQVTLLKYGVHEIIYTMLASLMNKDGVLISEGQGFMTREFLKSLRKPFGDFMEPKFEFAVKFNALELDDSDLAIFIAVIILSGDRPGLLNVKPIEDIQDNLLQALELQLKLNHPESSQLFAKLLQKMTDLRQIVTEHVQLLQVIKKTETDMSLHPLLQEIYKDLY

Experiment [10] can be described thus: qHTS assay to identify small molecule antagonists of the peroxisome proliferator-activated receptor gamma (PPARg) signaling pathway - cell viability counter screen (AID 743194). Also: nearly all actives have a fitted effect of over 55% in size. Also: potency is read from the fitted curve at half-maximal effect. Put shortly:
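PPARg-UAS-bla HEK293H cells were plated, rested 5 h at 37 C, then treated with compounds plus rosiglitazone (50 nM final) for 17 h at 37 C; viability was then read by CellTiter-Glo luminescence after 30 min at room temperature.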

The target of experiment [11] is Peroxisome proliferator-activated receptor delta (Homo sapiens) (UniProt Q03181). Nature of the experiment: qHTS assay to identify small molecule agonists of the peroxisome proliferator-activated receptor delta (PPARd) signaling pathway (AID 743212; calls by dose curve). The procedure, abridged: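 A PPARd-bla HEK293H line with beta-lactamase under an Upstream Activator Sequence is treated with compounds at 37 C. Substrate loading for 2 h at room temperature precedes the fluorescence measurement.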
Peroxisome proliferator-activated receptor delta (Homo sapiens), sequence (Q03181 whole entry, looked up): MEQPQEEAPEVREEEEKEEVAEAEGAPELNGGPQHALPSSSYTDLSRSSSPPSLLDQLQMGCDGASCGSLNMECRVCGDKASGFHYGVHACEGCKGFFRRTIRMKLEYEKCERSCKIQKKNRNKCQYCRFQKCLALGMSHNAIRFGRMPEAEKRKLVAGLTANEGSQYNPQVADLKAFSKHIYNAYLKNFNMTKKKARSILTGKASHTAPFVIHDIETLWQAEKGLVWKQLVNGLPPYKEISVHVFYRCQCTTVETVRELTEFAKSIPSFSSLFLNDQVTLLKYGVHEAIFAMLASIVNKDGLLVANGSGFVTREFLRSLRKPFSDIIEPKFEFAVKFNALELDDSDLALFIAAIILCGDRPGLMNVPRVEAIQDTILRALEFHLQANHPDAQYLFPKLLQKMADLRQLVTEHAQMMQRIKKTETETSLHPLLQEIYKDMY

Experiment [12] deals with Bile acid receptor (Homo sapiens) (UniProt Q96RI1). Nature of the experiment: qHTS assay to identify small molecule antagonists of the farnesoid-X-receptor (FXR) signaling pathway (AID 743217; active = well fitted inhibition curve with a large enough effect in the signal ratio in the repeat runs, not every such curve was filed as active; the % refers to the signal ratio). The procedure, abridged:
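FXR-UAS-bla HEK 293T cells (beta-lactamase reporter) given compound plus chenodeoxycholic acid (50 uM final), 16 h at 37C. LiveBLAzer B/G FRET substrate added for 2 h at room temperature; fluorescence read.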

Experiment [13] has the same target. Nature of the experiment: qHTS assay to identify small molecule agonists of the farnesoid-X-receptor (FXR) signaling pathway (AID 743220; active = well fitted activation curve with a large enough effect in the signal ratio in the repeat runs, not every such curve was filed as active; the % refers to the signal ratio). Put shortly:
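Beta-lactamase reporter under UAS control in GeneBLAzer FXR HEK 293T cells (5000/well) measured with LiveBLAzer FRET substrate after 2 h at room temperature. Compound exposure lasted 16 h at 37C.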

For experiment [14], the target named is Vitamin D3 receptor (Homo sapiens) (UniProt P11473). The experiment can be described thus: qHTS assay to identify small molecule antagonists of the vitamin D receptor (VDR) signaling pathway (AID 743223; active = well fitted inhibition curve with a large enough effect in the signal ratio in the repeat runs, not every such curve was filed as active; the % refers to the signal ratio). Put shortly:
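Beta-lactamase reporter read-out: FRET substrate fluorescence after 2 h at room temperature, following 16 h exposure of VDR-bla cells to test compound plus 3 nM (final) 1alpha,25-dihydroxyvitamin D3 agonist at 37C.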

Experiment [15] is described as follows: qHTS assay to identify small molecule that activate the aryl hydrocarbon receptor (AhR) signaling pathway - cell viability counter screen (AID 743086).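 Also: HepG2 liver cells carrying the AhR DRE luciferase reporter; series mostly up to about 70 µM; nearly all actives have a fitted effect of over 45% in size.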 The procedure, abridged:
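HepG2-AhR-luc (HG2L7.5c1) cells, 4000/well, were preincubated 5 h at 37C, exposed to compound in qHTS format for 24 hr at 37C, then given CellTiter-Fluor for 30 min; viability was read as fluorescence in the reporter wells.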

A short description of experiment [16]: qHTS assay to identify small molecule agonists of the farnesoid-X-receptor (FXR) signaling pathway - cell viability counter screen (AID 743218). Also: nearly all actives have a fitted effect of over 45% in size. Also: potency is read from the fitted curve at half-maximal effect. Put shortly:
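FXR-UAS-bla HEK 293T cells exposed to compounds for 16 h at 37C. Cytotoxicity read in the same wells by CellTiter-Glo luminescence after 30 min at room temperature, following the beta-lactamase FRET read.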

Experiment [17] concerns the target Peroxisome proliferator-activated receptor delta (Homo sapiens) (UniProt Q03181). Nature of the experiment: qHTS assay to identify small molecule antagonists of the peroxisome proliferator-activated receptor delta (PPARd) signaling pathway (AID 743215; active = well fitted inhibition curve with a large enough effect in the signal ratio in the repeat runs, not every such curve was filed as active; the % refers to the signal ratio;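 also: cells stimulated with agonist L165041 at 300 nM final during compound exposure; series mostly up to about 62 µM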). The procedure, abridged: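 PPARd-bla HEK293H cells (UAS-bla reporter) preincubated 5 h, then given compound plus 300 nM final L165041 agonist for 17 h at 37 C. Beta-lactamase activity read by LiveBLAzer B/G FRET substrate fluorescence after 2 h at room temperature.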

Experiment [18] has as its target Vitamin D3 receptor (Homo sapiens) (UniProt P11473). The experiment can be described thus: qHTS assay to identify small molecule agonists of the vitamin D receptor (VDR) signaling pathway (AID 743222; calls by dose curve). The procedure, abridged: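 VDR-bla cells plated 4 h at 37 C, then exposed to compounds for 16 h at 37 C. Beta-lactamase reporter activity measured by fluorescence after 2 h room-temperature loading with LiveBLAzer B/G FRET substrate.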

Experiment [19] concerns the target Peroxisome proliferator-activated receptor gamma (Homo sapiens) (UniProt P37231). Nature of the experiment: qHTS assay to identify small molecule antagonists of the peroxisome proliferator-activated receptor gamma (PPARg) signaling pathway (AID 743191; calls by dose curve; also: series mostly up to about 63 µM; nearly all actives have a fitted effect of over 30% in size). The procedure, abridged: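 GeneBLAzer PPARg UAS-bla HEK293H cells carrying a UAS-driven beta-lactamase reporter were plated at 3000 cells/well, preincubated 5 h at 37C, then given compound for 17 h at 37C; LiveBLAzer B/G FRET substrate was read after 1 h at room temperature.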

“And” between values parts separate entries of the source, which are not always exact repeats. Equal values may be shown once. Inconclusive results are not listed. The source made the active and inactive calls. Unless noted, calls follow the shape of the dose curve; as a rule, active = well fitted curve in the direction sought with a large enough effect in the repeat runs; inconclusive = weak or mixed curves; inactive = no such curve, though single readings can be large; an effect the other way counts as inactive or inconclusive.

Aryl hydrocarbon receptor (Homo sapiens), sequence (P35869 whole entry, looked up): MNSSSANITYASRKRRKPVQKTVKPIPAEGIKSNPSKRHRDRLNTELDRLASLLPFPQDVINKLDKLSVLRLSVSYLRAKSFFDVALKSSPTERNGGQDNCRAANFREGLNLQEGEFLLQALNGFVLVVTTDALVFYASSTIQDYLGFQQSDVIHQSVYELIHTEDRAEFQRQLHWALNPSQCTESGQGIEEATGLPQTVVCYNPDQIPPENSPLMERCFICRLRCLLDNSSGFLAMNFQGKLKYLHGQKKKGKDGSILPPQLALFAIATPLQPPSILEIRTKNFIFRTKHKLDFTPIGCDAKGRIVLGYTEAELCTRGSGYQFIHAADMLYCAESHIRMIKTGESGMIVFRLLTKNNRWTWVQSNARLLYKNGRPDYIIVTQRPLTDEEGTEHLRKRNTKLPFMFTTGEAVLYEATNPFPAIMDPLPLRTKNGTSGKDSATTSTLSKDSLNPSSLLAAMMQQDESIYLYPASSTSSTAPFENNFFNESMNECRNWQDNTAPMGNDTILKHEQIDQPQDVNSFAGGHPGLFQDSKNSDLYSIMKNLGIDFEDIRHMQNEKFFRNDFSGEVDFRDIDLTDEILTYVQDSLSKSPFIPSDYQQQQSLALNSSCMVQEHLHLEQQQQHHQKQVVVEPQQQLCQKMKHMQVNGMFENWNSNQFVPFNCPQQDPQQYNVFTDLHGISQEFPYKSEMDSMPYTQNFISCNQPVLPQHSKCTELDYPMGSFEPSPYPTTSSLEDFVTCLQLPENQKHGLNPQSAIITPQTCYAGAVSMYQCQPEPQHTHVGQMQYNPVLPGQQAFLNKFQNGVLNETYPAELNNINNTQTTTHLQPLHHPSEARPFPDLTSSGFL
Vitamin D3 receptor (Homo sapiens), sequence (P11473 whole entry, looked up): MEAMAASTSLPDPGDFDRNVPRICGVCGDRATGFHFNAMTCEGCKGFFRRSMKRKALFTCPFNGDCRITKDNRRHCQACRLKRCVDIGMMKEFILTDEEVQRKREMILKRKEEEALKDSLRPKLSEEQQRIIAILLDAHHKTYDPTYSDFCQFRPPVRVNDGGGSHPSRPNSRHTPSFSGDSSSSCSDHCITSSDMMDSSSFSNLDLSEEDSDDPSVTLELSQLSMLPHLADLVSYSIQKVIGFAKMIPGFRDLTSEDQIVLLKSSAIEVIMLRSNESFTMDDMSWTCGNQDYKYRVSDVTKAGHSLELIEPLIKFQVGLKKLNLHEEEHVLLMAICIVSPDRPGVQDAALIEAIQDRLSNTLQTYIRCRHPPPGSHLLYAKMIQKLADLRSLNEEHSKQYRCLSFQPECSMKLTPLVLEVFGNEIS
Bile acid receptor (Homo sapiens), sequence (Q96RI1 whole entry, looked up): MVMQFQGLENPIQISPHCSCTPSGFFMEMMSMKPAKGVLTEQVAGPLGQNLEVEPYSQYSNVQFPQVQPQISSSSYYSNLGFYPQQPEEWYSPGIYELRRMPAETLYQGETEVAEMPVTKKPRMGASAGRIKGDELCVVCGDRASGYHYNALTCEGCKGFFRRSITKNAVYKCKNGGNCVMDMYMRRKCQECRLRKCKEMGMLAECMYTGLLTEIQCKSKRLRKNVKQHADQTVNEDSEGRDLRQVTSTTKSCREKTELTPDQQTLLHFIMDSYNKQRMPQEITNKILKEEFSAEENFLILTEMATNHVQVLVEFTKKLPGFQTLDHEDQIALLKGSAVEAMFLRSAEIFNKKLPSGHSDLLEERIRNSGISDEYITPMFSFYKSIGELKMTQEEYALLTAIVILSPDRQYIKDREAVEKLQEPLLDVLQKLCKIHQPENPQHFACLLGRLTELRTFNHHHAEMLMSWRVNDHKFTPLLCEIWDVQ

In the case of `Nc1ccc2cc3ccc(N)cc3nc2c1`, the Potency was 11.9 µM (active) and 6.11 µM (active) in experiment [1]; 24.3 µM (active) and 29.8 µM (active) in [2]; 43.6 µM (active) in experiment [3]. The Potency entry in [4], in [5], in experiment [6] and in experiment [7] was “inactive” in each case.

Turning to `CN(C)c1ccc(N=NS(=O)(=O)O)cc1`, the Potency in experiment [1] was 14.5 µM (active); in experiment [8], 8.63 µM (active). The Potency entry in experiment [2], in [3] and in experiment [7] was “inactive” throughout.

On to `C=CC(C)(CCC=C(C)C)OC(=O)/C=C/c1ccccc1` (stereo not drawn), for which the Potency result in [1], in experiment [9], in experiment [10], in experiment [2], in experiment [5] and in experiment [12] was “inactive” throughout. Besides, the Potency result in [13], in [7] and in experiment [14] was “inactive” in each case. For the same molecule, the result in [11] was inactive.

On to `COc1cc(C(C)C)c2c(c1)S(=O)(=O)N(COc1cc(=O)n3cccc(OCCN4CCCCC4)c3n1)C2=O`, for which the Potency entry in experiment [1], in experiment [9], in [10], in experiment [2], in experiment [3] and in [4] was “inactive” throughout. Further, the Potency entry in experiment [5], in experiment [12] and in experiment [7] was “inactive” each time.

Take `O=C1NCN(c2ccccc2)C12CCN(CCCC(c1ccc(F)cc1)c1ccc(F)cc1)CC2`: the Potency entry in [15] is “inactive”. Also, the Potency was 26.6 µM (active) in experiment [10]; 29.8 µM (active) in experiment [2]; 21.1 µM (active) in experiment [5]; 21.1 µM (active) in experiment [6]; 26.6 µM (active) in experiment [16]; 33.5 µM (active) in [7].

As for `CC1CCCCN1CCCOC(=O)c1ccc(OC2CCCCC2)cc1` (stereo not drawn), the Potency result in [2], in [3], in experiment [4], in experiment [6], in [17] and in experiment [12] was “inactive” in each case. The Potency result in experiment [13], in experiment [7], in experiment [18] and in [14] was “inactive” each time. Also, in experiment [11], the result was inactive.

Take `CC(C)c1cccc(C(C)C)c1N1C(=O)c2ccc(O)cc2C1=O`: the Potency entry in experiment [1], in [9], in experiment [3], in experiment [16] and in experiment [7] was “inactive” each time.

Consider `O=C1OC(=O)c2cccc3cccc1c23`, for which the Potency result in experiment [15], in experiment [9], in experiment [19], in experiment [10], in [2] and in experiment [3] was “inactive” in each case. For the same molecule, the Potency result in experiment [4], in experiment [5], in [17], in experiment [16] and in [7] was “inactive” each time. The call in experiment [11] was inactive.

Turning to `CCCCCCCC/C=C\CCCCCCCC(=O)N(C)CC(=O)O`, the Potency entry in experiment [1] was “inactive”. The Potency in experiment [9] is 6.92 µM (active); in experiment [3], 21.9 µM (active); in experiment [5], 38.9 µM (active); in [6], 12.3 µM (active); in [16], 38.9 µM (active); in [7], 54.9 µM (active).

The values above are taken from PubChem BioAssay (Tox21).
